TRAIL sens C8: caspase-8 TRAIL sensitization; NB7+C8 cells + TRAIL, ATPlite viability luminescence; inhibition (viability loss, TRAIL sensitization), % at 10 µM; 360,000 compounds, 1% hits;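 active = compounds causing at least 50% loss of cell viability in the single-dose screen, relative to plate controls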
HIF-2a block: blocks HIF-2a reporter activity; inhibition, % at 18.8 µM; AID 624352; 786-0 RCC cells HIF-2a reporter, luciferase luminescence, overnight; 360,000 compounds, 0.72% hits;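 active = inhibition of the luminescence signal of 40% or more relative to plate controls, in a single-dose primary screen at 18.75 µM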
PPC-1+TRAIL kill: PPC-1 cancer cell killing with TRAIL present | PPC-1 cells + TRAIL, ATPLite viability luminescence | cell killing (% activity), % at 4 µM or 5 µM | 220,000 compounds, 0.41% hits | AID 1443;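 active = cell killing above 50% in the first pass at 4 µM, then a duplicate retest at 5 µM averaging 50% or more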;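 note: plate controls were cells with TRAIL plus DMSO for no effect and medium-only wells lacking cells for full effect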
hiPSC survival: increases survival of single human iPS cells. 360,000 compounds, 0.044% hits. hiPSC single-cell survival, ATPlite luminescence; 100% = ROCK inhibitor wells, 0% = DMSO. survival enhancement, % at 20 µM; in the data active = survival enhancement above about 18%;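 note: cells exposed to compounds for 16 hours before the ATP read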
CF NFkB block: blocks PAF-induced NF-kB reporter in cystic fibrosis cells. KKLEB NF-kB-GFP reporter, GFP fluorescence overnight. inhibition, % at 5 µM. 360,000 compounds, 0.86% hits. AID 588850;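 active = at least 50% inhibition at 5 µM, scaled per plate between neutral and stimulator controls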;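 note: PAF is a Pseudomonas aeruginosa culture filtrate used as stimulus; plate controls were PAF-stimulated DMSO wells for no effect and unstimulated DMSO wells for full effect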
KKLEB cytotox: CF airway cell cytotoxicity counter-screen; KKLEB CF airway cells viability, ATPlite luminescence, overnight; stronger effect = lower value; cells stimulated with P. aeruginosa culture filtrate; 360,000 compounds, 0.36% hits; AID 602141; activity change (cytotoxicity), % at 5 µM;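 active = corrected activity change at or below -50% at 5 µM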
CF NFkB inh conf: CF NF-kB inhibition confirmation, single concentration; shares compounds with CF NFkB block; KKLEB CF airway cells, PAF-induced NF-kB-GFP fluorescence, overnight; inhibition, % at 5 µM; 1,300 compounds, 64% hits; AID 602472; in the data active = inhibition above about 40%;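 note: stimulus PAF is a Pseudomonas aeruginosa filtrate and not platelet activating factor; plate controls were DMSO wells with stimulus for no effect and unstimulated DMSO wells for full effect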
Active calls of the source: *; i = inactive; nt = not tested or not shown. A selection: hits, their analogues and other compounds. The true share with any hit is near 2.2%.

SMILES	TRAIL sens C8	HIF-2a block	PPC-1+TRAIL kill	hiPSC survival	CF NFkB block	KKLEB cytotox	CF NFkB inh conf
O=C1Cc2c([nH]c3ccc(Br)cc23)-c2ccccc2N1	34	i	nt	1	85*	-25	106*
N/C(=N\OC(=O)c1cccc(Cl)c1)c1ccncc1	0	-154	4	-1	-17	11	nt
COCCCN=C1NN=C(c2cc(C)n(Cc3ccccc3Cl)c2C)CS1	-9	-76	0	0	54*	-14	60*
O=C1C(Cl)=C(NC2CCCCC2)C(=O)N1Cc1ccccc1	-1	6	-6	0	2	-12	nt
CC(=O)c1c(C)[nH]c(C(=O)COC(=O)c2ccc(C)s2)c1C	-15	-28	nt	2	64*	26	7
Cc1cc(Br)cn2c(Cc3ccsc3)c(-c3ccc(Cl)cc3)nc12	5	-12	nt	-2	50*	-2	13
C=Cc1ccc(CC2(C)C(=O)Nc3ccc(-c4cccnc4)cc32)cc1 (configuration not stated)	20	20	nt	-2	74*	-25	87*
CCCN(CCC)c1ncnc2nc[nH]c12	3	28	2	5	66*	0	79*
O=C(N/N=C/c1cn(-c2ccccc2)nc1-c1cc2ccccc2o1)c1ccncc1	45	-270	12	-2	-10	-8	nt
CCOc1ccccc1N(CC)C(=O)c1nn(C)c2c1CSc1ccccc1-2	-4	19	nt	0	-9	-1	nt
Cc1nn(-c2nccs2)c2c1C(=O)CC(C)(C)C2Br (configuration not stated)	24	9	nt	3	51*	2	61*
CCC(CO)Oc1cc(NCc2ccccc2C(F)(F)F)c2ncn(C(C)C)c2c1 (configuration not stated)	9	22	nt	4	61*	-17	11
CS(=O)(=O)Nc1cccc(C(=O)OCCCOc2ccc(F)cc2)c1	36	15	nt	0	-1	6	nt
Cc1ccc(-c2nc(-c3cccnc3)no2)c(C)c1	37	-222	38	-2	-30	-16	nt
COCc1cc(=O)[nH]c(SCCS(=O)(=O)c2ccc(Cl)cc2Cl)n1	-19	12	11	0	100*	-43	-15
Cc1ccc(-c2nc3nc4ccccc4nc3n2Cc2ccco2)cc1	16	-112	27	-1	-3	-1	nt
CCOC(=O)c1c(C)c2c(=O)[nH]cnc2n1-c1ccccc1	13	8	nt	0	56*	-5	66*
O=C(O)c1ccccc1-c1cn2cc(Cl)ccc2n1	22	-16	27	-2	0	-6	nt
CC1(C)CC(=O)C=C(NC2=CC3OC(c4ccccc4)OCC3OC2=O)C1 (configuration not stated)	0	40	3	3	72*	-8	52*
COc1ccc(NC(=O)CSc2nc(C3CC3)nc3ccccc23)cc1	2	15	nt	0	53*	-18	33
CCCCOc1cc(NCc2ccccc2)c2ncn(C(C)C)c2c1	29	1	nt	-3	60*	-8	22
CCOc1ccc2nc(C(C)O)[nH]c2c1 (configuration not stated)	1	-1	-9	-2	14	-6	nt
c1ccc2c(-c3ccc4nncn4c3)cncc2c1	-12	5	nt	2	73*	3	89*
COc1ccc(C(=O)NCc2cnn(C)c2C)cc1OC1CCN(C(C)C)CC1	-4	8	nt	0	-14	6	nt
O=C(CN1C(=O)NC2(CCCc3ccccc32)C1=O)c1ccc(F)c(F)c1 (configuration not stated)	-15	0	nt	-2	56*	-39	11
SMILES	TRAIL sens C8	HIF-2a block	PPC-1+TRAIL kill	hiPSC survival	CF NFkB block	KKLEB cytotox	CF NFkB inh conf
CCN1CCN(Cc2ccc(NC(=O)c3cc(NC(=O)c4ccc5n[nH]nc5c4)cc(OC)c3)cc2C(F)(F)F)CC1	7	-2	10	-3	5	-3	nt
CCC(COC)Oc1cc(NCc2ccccc2)c2ncn(C(C)C)c2c1 (configuration not stated)	58*	12	nt	-1	66*	-15	20
Nc1cc2c(cc1Br)[nH]c(=O)c1ccccc12	-3	-24	nt	4	58*	-14	-59
COc1ccc(/C(N)=N/OC(=O)c2ccco2)cc1	48	-79	34	-2	3	-25	nt
CCOC(=O)c1c(NC(=O)Cc2cccs2)sc(C(=O)NC2CCCCC2)c1C	14	-11	16	2	51*	-29	19
CC(=O)Nc1ccc(S(=O)(=O)N2c3ccccc3C(C)=CC2(C)C)cc1	19	34	12	0	54*	-17	65*
CN(C)CCCNc1nc2cc(-c3ccn[nH]3)sc2c(=O)n1C	-6	5	nt	-2	6	-8	nt
C[C@H]1CCC[C@]2(C)C[C@H]3OC(=O)C(CN4CCCCCC4)[C@H]3C=C12 (some centres not stated)	15	-5	nt	1	74*	-22	40
NC(=O)NN=C1CCN2CCCc3cccc1c32	4	10	nt	3	2	-15	nt
O=C(O)c1ccc(OCC(F)(F)F)nc1	9	10	17	0	-13	-1	nt
CN(C)c1ccc(N=Cc2nc(-c3ccccc3)oc2OC(=O)c2cccc(Cl)c2)cc1	-1	-108	28	-2	0	9	nt
Cc1ccccc1-c1noc(-c2ccc(Cl)cc2)n1	23	-266	-16	-1	-3	0	nt
CCOc1ccc(C(C(=O)NC2CCCC2)N(C(=O)c2snc(C(N)=O)c2N)c2cccc(O)c2)cc1 (configuration not stated)	-5	1	nt	0	75*	-11	70*
CCC(C)Oc1cc(-c2ccnc(Nc3cccc(Cl)c3)n2)ccn1 (configuration not stated)	35	11	2	0	99*	-42	105*
O=S(=O)(Nc1nc2ccccc2nc1N1CCN(c2ccccc2F)CC1)c1ccc(Cl)cc1	5	-3	19	5	61*	-47	66*

Screens (PubChem BioAssay)
